Bead autofluor: compound fluorescence in toxin protease inhibitor counterscreen | fluorescence intensity (no concentration beside the values) | 360,000 compounds, 3.1% hits | AID 624483 | compound autofluorescence counterscreen, microsphere flow cytometry; active compounds read high; in the data active = fluorescence intensity above about 16000; inconclusive = no clear call, values can overlap the other calls
BoNT-A LC inh2: BoNT/A light chain protease inhibitors, primary screen, biochemical, flow cytometry, MLPCN library. Botulinum neurotoxin type A light chain protease (Clostridium botulinum A str. ATCC 3502). multiplex microsphere protease substrate cleavage. inhibition, % at 10 µM. 360,000 compounds, 0.17% hits. AID 588499, 2011; also: plate controls were buffer without enzyme for full effect and enzyme alone for no effect
BoNT-F LC inh: BoNT/F light chain protease inhibitors, primary screen, biochemical, flow cytometry, MLPCN library; Multiplex microsphere protease cleavage assay; Botulinum neurotoxin type F light chain protease (Clostridium botulinum); 360,000 compounds, 0.22% hits; inhibition, % at 10 µM; AID 588497, 2011; in the data active = inhibition above about 35%, passing the limit was not always enough; inconclusive = no clear call, values can overlap the other calls; also: plate controls were buffer without enzyme for full effect and enzyme alone for no effect
CCHFV vOTU inh: CCHFV vOTU protease inhibitors, primary screen, biochemical, Pep-AMC substrate, fluorescence. AID 651958, 2012. inhibition, % at 11.5 µM. 370,000 compounds, 0.55% hits. Crimean-Congo hemorrhagic fever virus L polyprotein viral ovarian tumor (vOTU) protease …; in the data active = inhibition above about 30%; also: 0% = vehicle wells with enzyme and 100% = no enzyme wells
Anthrax LF inh2: Bacillus anthracis LF protease inhibitors, primary screen, biochemical, multiplex microsphere, MLPCN library; Lethal factor (Bacillus anthracis), P15917; multiplex microsphere protease cleavage assay; inhibition, % at 10 µM; 360,000 compounds, 0.12% hits; AID 588501, 2011; also: plate controls were buffer without enzyme for full effect and enzyme alone for no effect
Target sequence (P15917 whole entry, looked up): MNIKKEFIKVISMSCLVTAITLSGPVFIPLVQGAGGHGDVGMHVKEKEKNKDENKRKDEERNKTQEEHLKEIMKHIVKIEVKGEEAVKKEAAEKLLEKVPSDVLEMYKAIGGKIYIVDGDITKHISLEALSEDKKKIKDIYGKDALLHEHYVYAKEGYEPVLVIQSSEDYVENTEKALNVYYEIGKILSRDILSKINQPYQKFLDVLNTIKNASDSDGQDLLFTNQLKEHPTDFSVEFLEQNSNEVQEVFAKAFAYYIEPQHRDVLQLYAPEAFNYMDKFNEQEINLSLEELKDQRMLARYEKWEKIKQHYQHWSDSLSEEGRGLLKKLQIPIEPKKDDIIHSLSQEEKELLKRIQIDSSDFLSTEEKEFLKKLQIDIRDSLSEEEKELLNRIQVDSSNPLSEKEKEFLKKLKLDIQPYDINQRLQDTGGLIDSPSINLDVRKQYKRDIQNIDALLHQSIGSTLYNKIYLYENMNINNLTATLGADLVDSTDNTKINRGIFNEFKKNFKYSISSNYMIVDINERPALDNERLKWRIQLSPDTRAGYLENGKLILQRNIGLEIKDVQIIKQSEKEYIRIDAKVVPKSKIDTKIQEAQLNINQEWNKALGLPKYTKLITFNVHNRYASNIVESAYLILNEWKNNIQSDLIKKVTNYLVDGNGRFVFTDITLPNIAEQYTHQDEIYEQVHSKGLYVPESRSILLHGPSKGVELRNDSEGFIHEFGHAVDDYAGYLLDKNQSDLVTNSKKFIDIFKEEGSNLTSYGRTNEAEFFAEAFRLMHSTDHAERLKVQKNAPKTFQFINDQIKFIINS
3CLpro inhibitor: SARS-CoV 3CLpro protease inhibitors, primary screen, biochemical, quenched FRET. recombinant SARS-CoV 3CLpro, quenched FRET peptide cleavage. inhibition, % at 6 µM. 290,000 compounds, 0.14% hits; in the data active = inhibition above about 12%
Active calls of the source: *; ? = inconclusive; · = no result given. The list is not random: actives were taken first. Their share in the collection is about 3.9%. Rule as the data show it, unless noted: active = inhibition above about 30%; inconclusive = no clear call, values can overlap the other calls; inactive = below that.

SMILES | Bead autofluor | BoNT-A LC inh2 | BoNT-F LC inh | CCHFV vOTU inh | Anthrax LF inh2 | 3CLpro inhibitor
Cc1ccc(Oc2ncnc(N)c2[N+](=O)[O-])cc1 | 3570 | 1 | -3 | -15 | -1 | 1
COc1cccc2cc(C(=O)Nc3ccc(S(=O)(=O)NCC4CCCO4)cc3)c(=O)oc12 (centres undefined) | 24536* | -24 | -118 | 3 | -32 | 5
C=CC[C@@H](CC(=O)N[C@@H](CO)Cc1ccccc1)C(=O)N[C@H](COC(=O)[C@H](CC=C)CC(=O)OC(C)(C)C)Cc1c[nH]c2ccccc12 | 4293 | 0 | 1 | 25 | -4 | ·
CC1=CCC(C(=O)O)C(C(=O)NC2CCCCC2)C1 (centres undefined) | 6105 | -2 | -1 | 7 | -4 | -1
CCOCCCNC(=O)c1c(C)c(C(=O)OCC)n(C)c1C | 18479* | ? | 8 | 2 | -8 | 4
O=C(CCN1CCN(Cc2ccccc2)CC1)Nc1ccc(OCc2ccccc2)cc1 | 17367* | -2 | -4 | 4 | -4 | 5
O=C(CSc1nnc(Cc2ccccc2)n1-c1ccccc1)NNC(=O)Cc1ccccc1 | 21981* | 2 | 2 | 3 | 3 | 6
Cn1c(CCN2CCN(c3ccc(F)cc3)CC2)nc2cc(NC(=O)c3ccco3)ccc21 | 24006* | 0 | -4 | -4 | -2 | -2
CCOc1ccc(N=c2oc3cc(O)ccc3cc2C(=O)NCC2CCCO2)cc1 (centres undefined) | 11107 | 1 | 5 | -67 | -4 | 2
COc1ccc(OC)c(-n2c(O)c(C=NCc3ccc4c(c3)OCO4)c(=O)[nH]c2=O)c1 | 16727* | -1 | -3 | -2 | -1 | 3
CCc1cccc(NC(=O)CN2C(=O)NC3(CCCCCCC3)C2=O)c1 | 13579 | 10 | 8 | -14 | -16 | 6
O=C1CCCCCN1CP(=O)(O)CN1CCCCCC1=O | 4295 | ? | ? | 1 | -19 | 1
Cn1c(=O)oc2cc(S(=O)(=O)NC3CCCCCCC3)ccc21 | 16482* | -1 | -2 | -1 | -3 | -3
CCOC(=O)c1ccc(NC(=O)CSc2nnnn2CCCO)cc1 | 22895* | -1 | -3 | -6 | -1 | -1
COc1ccc2[nH]c3c(=O)n(CCCCC(=O)NCCN4CCCC4)c(=S)[nH]c3c2c1 | 17189* | -2 | -7 | -3 | 0 | -4
Cc1ccc(C)c(NC(=O)CSc2nnc([C@@H](N)Cc3c[nH]c4ccccc34)o2)c1 | 24677* | -4 | -12 | -7 | -3 | ·
COc1ccc2[nH]c3c(=O)n(CCCCC(=O)N4CCC(C(N)=O)CC4)c(=S)[nH]c3c2c1 | 20373* | ? | 1 | · | 2 | -4
Cc1ccc(C(C(=O)NC2CCCCC2)N2CCCC2)cc1 (centres undefined) | 3664 | 0 | 36* | 6 | -2 | -3
NC(=O)C(c1ccc(Cl)cc1Cl)c1ncc(C(F)(F)F)cc1Cl (centres undefined) | 19681* | ? | 0 | 19 | 0 | 0
O=C(Nc1ccccc1)N1CCc2ccccc21 | 3179 | 1 | 1 | -3 | -2 | -7
COC(=O)N1CCN(c2ccc(C(C)=O)cc2)CC1 | 18481* | ? | 9 | 5 | -5 | 4
CN(C)CCCN(C(=O)c1cc2cc([N+](=O)[O-])ccc2s1)c1nc2cc3c(cc2s1)OCCO3 | 4389 | 0 | 9 | -8 | -5 | ·
Cc1ccc(C)c(Cn2nnc3c(=O)[nH]c(C4CCCN(C(=O)CC(C)C)C4)nc32)c1 (centres undefined) | 21556* | 5 | 0 | · | -8 | 1
COc1cccc(-c2csc(N3CCN(Cc4ccccc4)CC3)n2)c1 | 24520* | -3 | -9 | 0 | -3 | 1
Cc1ccc(/C=c2\sc3nc(-c4ccccc4Br)nn3c2=O)o1 | 3367 | 5 | -15 | 20 | 7 | -1
SMILES | Bead autofluor | BoNT-A LC inh2 | BoNT-F LC inh | CCHFV vOTU inh | Anthrax LF inh2 | 3CLpro inhibitor
CCCCN1CC(C(=O)NCc2ccc(C)cc2)CC1=O (centres undefined) | 18906* | 1 | -1 | -11 | -4 | -2
CC(C)(C)[C@H](N)C(=O)N[C@H]1CCC2C3CC=C4C[C@@H](O)CC[C@]4(C)C3CC[C@@]21C (some centres undefined) | 3995 | 1 | -10 | 14 | -5 | ·
N#CC1=C(N)Oc2n[nH]c(-c3ccccc3)c2C1c1ccsc1 (centres undefined) | · | · | · | 8 | · | -1
CCOC(=O)C1CSCCS(=O)(=O)N1Cc1ccc(Br)cc1 (centres undefined) | · | · | · | 3 | · | ·
CCN(CCNC(=O)C1CCCN(Cc2nc(-c3ccc(OC)cc3)oc2C)C1)c1ccccc1 (centres undefined) | 21170* | -1 | -5 | -1 | -2 | 3
CCOC(=O)N1CCC(NC(=O)C2CCCN(c3nc4ccccc4o3)C2)CC1 (centres undefined) | 25111* | -3 | -5 | 1 | 2 | 2
CCN(C[C@H]1N[C@@](C)(C(=O)OC)[C@H]2C(=O)N(Cc3ccccc3)C(=O)[C@@H]12)C(=O)c1ccccc1 | 3038 | 0 | -4 | 0 | 4 | ·
CC(=O)Nc1sc2c(c1CN1CCN(c3ccccn3)CC1)CCCC2 | 22350* | 2 | 2 | 8 | -2 | -2
CCC(C(=O)N1CCN(S(C)(=O)=O)CC1)c1ccccc1 (centres undefined) | 20841* | -2 | -4 | 19 | 1 | -1
COc1cc2[nH]c(=S)n(Cc3cccs3)c(=O)c2cc1OC | 4424 | -1 | 0 | -7 | -1 | -1
COc1cc(-c2noc(CCCC(=O)NCc3ccco3)n2)cc(OC)c1OC | 21043* | 4 | 6 | -7 | 1 | 2
CC1=C(C(=O)Nc2ccccc2C)C(c2ccc(C)o2)N2C(=O)CSC2=N1 (centres undefined) | 20714* | 4 | 3 | 4 | -8 | -2
CCOC(=O)CC[C@H]1CC[C@]2(CCCN(S(C)(=O)=O)C2)O1 | · | · | · | 6 | · | ·
O=C(COC(=O)c1nc(Cl)ccc1Cl)NCc1ccccc1 | 2540 | -1 | -4 | -5 | 0 | 6
CCCc1ccc(Oc2cc(N3CCOCC3)nc(-c3ccccc3)n2)cc1 | 23308* | 1 | -1 | · | -2 | 4
Cn1nccc1NS(=O)(=O)c1ccc(NC(=O)C(F)(F)F)cc1 | 3343 | 2 | ? | -8 | 17 | -2
CC(C(=O)N=c1sc2ccccc2n1C)N1C(=O)C2CC=CCC2C1=O (centres undefined) | 21549* | 3 | 3 | 3 | -1 | 0
Brc1ccc(OCc2ccccc2)c(CNCc2ccncc2)c1 | 16749* | -3 | -15 | -5 | -9 | -6
CC(C)C(NC(=O)COc1ccccc1)C(=O)O (centres undefined) | 19854* | 6 | 9 | -17 | -6 | -2

Source: PubChem BioAssay (several laboratories)
